Measured values reported in the supplement of paper PMC10849652.
Of roughly 7,900 targets only a part is listed; those with a hit were picked by preference. About 0.6% of all pairs of compound and target were hits.

What was measured:
Assay in all cases: log2 fold change, soluble protein after heating vs DMSO (PISA); higher = thermal stabilisation; K562 cells, 10 uM, 30 min; active = over 0.2 and 3.5 SD of the protein, either way, in both replicates (recomputed)
[1] = compound: CS(=O)(=O)c1ccc(-c2cnc(N)c(C(=O)Nc3ccccc3)n2)cc1
How it was run: (§1)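 Thermal stability values are relative to control samples and come from duplicates. They are expressed as log2 fold changes. For measurement, K562 cells (2×10^6 cells/mL) received 10 μM compound for 30 min, and aliquots were heated for 3 min over 48°C-58°C, pooled, and extracted at 4°C in PBS with 0.5% NP-40. Soluble protein, the supernatant after 21,000xg for 90 min, was quantified by TMTpro 16plex LC-MS/MS with equalised channel sums.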

[2] = compound: C[C@@H](Oc1cc(-c2cnn(C3CCNCC3)c2)cnc1N)c1c(Cl)ccc(F)c1Cl [crizotinib]
How it was run: as §1

[3] = compound: C[C@@H]1COCCN1C2=NC(=NC(=C2)C3(CC3)S(=O)(=O)C)C4=C5C=CNC5=CC=C4
How it was run: as §1

[4] = compound: C[C@H](C1=CC=C(C=C1)C(=O)NC2=C3C=CNC3=NC=C2)N
How it was run: as §1

[5] = compound: C[C@H](Nc1ncnc2nc[nH]c12)c1cc2cccc(Cl)c2c(=O)n1-c1ccccc1 [duvelisib]
How it was run: as §1

[6] = compound: Cc1cc(Nc2cc(CN3CCOCC3)c3nc(C)c(Cc4ccc(Cl)cc4F)n3n2)n[nH]1 [gandotinib]
How it was run: as §1

[7] = compound: Cc1cc(Nc2cc(N3CCN(C)CC3)nc(Sc3ccc(NC(=O)C4CC4)cc3)n2)n[nH]1 [tozasertib]
How it was run: as §1

[8] = compound: Cc1cc(SCc2sc(-c3ccc(C(F)(F)F)cc3)nc2C)ccc1OCC(=O)O
How it was run: as §1

[9] = compound: Cc1ccc(-n2nc(C(C)(C)C)cc2NC(=O)Nc2ccc(OCCN3CCOCC3)c3ccccc23)cc1 [doramapimod]
How it was run: as §1

[10] = compound: Cc1ccc(C(=O)N(CCCN)[C@@H](c2nc3cc(Cl)ccc3c(=O)n2Cc2ccccc2)C(C)C)cc1 [ispinesib]
How it was run: as §1

[11] = compound: Cc1ccc(NC(=O)c2ccc(CN3CC[C@H](N(C)C)C3)c(C(F)(F)F)c2)cc1Nc1nccc(-c2cncnc2)n1 [bafetinib]
How it was run: as §1

[12] = compound: Cc1cccc(CC(=O)N2CCc3c2ccc(-c2cn(C)c4ncnc(N)c24)c3F)n1
How it was run: as §1

[13] = compound: Cc1cn(-c2cc(NC(=O)c3ccc(C)c(Nc4nccc(-c5cccnc5)n4)c3)cc(C(F)(F)F)c2)cn1 [nilotinib]
How it was run: as §1

[14] = compound: Cc1nc(Nc2n[nH]c3c2CN(C(=O)N[C@H](CN(C)C)c2ccccc2)C3(C)C)c2sccc2n1
How it was run: as §1

[15] = compound: Cc1nc(Nc2ncc(C(=O)Nc3c(C)cccc3Cl)s2)cc(N2CCN(CCO)CC2)n1 [dasatinib]
How it was run: as §1

[16] = compound: Cc1ncc(-c2ccnc(Nc3ccc(S(C)(=O)=O)cc3)n2)n1C(C)C
How it was run: as §1

[17] = compound: Cn1cc(-c2ccc3c(c2)CCN3C(=O)Cc2cccc(C(F)(F)F)c2)c2c(N)ncnc21
How it was run: as §1

[18] = compound: Cn1cc(-c2ccc3nnc(C(F)(F)c4ccc5ncccc5c4)n3n2)cn1
How it was run: as §1

[19] = compound: Cn1cncc1[C@@](N)(c1ccc(Cl)cc1)c1ccc2c(c1)c(-c1cccc(Cl)c1)cc(=O)n2C [tipifarnib]
How it was run: as §1

[20] = compound: FC(F)(F)c1ccc(/C=C/c2nc(COc3ccc(CCCCn4ccnn4)cc3)co2)cc1 [mubritinib]
How it was run: as §1

Measured: log2 fold change

DBN1 isoform 3 (UniProt Q16643)
active: [15] 0.264
inactive: [1] -0.063 | [2] 0.088 | [3] -0.075 | [4] 0.044 | [5] -0.097 | [6] -0.009 | [7] 0.158 | [8] -0.02 | [9] 0.02 | [10] 0.071 | [11] -0.106 | [12] 0.032 | [13] -0.05 | [14] -0.043 | [16] -0.041 | [17] -0.22 | [18] -0.069 | [19] 0.086 | [20] 0

EHD2 (UniProt Q9NZN4)
inactive: [1] 0 | [2] -0.068 | [3] 0.077 | [4] -0.008 | [5] 0.048 | [6] -0.028 | [7] -0.003 | [8] 0.002 | [9] 0 | [10] -0.007 | [11] -0.051 | [12] 0.008 | [13] -0.062 | [14] 0.01 | [15] -0.112 | [16] 0.003 | [17] 0.012 | [18] -0.031 | [19] -0.028 | [20] -0.061

EBNA1BP2 (UniProt Q99848)
Sequence of UniProt Q99848 (Q99848 whole entry, looked up): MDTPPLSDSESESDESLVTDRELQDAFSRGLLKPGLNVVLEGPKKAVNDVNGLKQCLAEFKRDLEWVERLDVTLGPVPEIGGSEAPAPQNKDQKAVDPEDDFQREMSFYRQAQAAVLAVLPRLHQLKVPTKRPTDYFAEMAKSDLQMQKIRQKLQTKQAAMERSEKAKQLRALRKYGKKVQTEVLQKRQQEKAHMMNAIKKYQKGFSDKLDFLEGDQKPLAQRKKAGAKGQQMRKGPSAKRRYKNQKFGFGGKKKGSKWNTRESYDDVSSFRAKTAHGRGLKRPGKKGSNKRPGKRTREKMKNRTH
inactive: [1] -0.013 | [2] -0.025 | [3] -0.236 | [4] 0.394 | [5] -0.138 | [6] 0.104 | [7] 0.191 | [8] 0.025 | [9] 0.282 | [10] 0.21 | [11] 0.312 | [12] -0.114 | [13] 0.114 | [14] -0.089 | [15] 0.226 | [16] -0.004 | [17] -0.499 | [18] -0.176 | [19] 0.134 | [20] -0.124

DBR1 (UniProt Q9UK59)
inactive: [1] -0.034 | [2] -0.022 | [3] 0.061 | [4] -0.014 | [5] -0.072 | [6] 0.003 | [7] -0.051 | [8] 0.01 | [9] 0.02 | [10] 0.058 | [11] -0.001 | [12] 0.02 | [13] -0.023 | [14] 0.05 | [15] 0.06 | [16] -0.009 | [17] 0.021 | [18] -0.067 | [19] 0.03 | [20] -0.002

CTSB (UniProt P07858)
inactive: [1] 0.048 | [3] 0.057 | [4] -0.042 | [5] 0.016 | [6] 0.006 | [7] -0.006 | [8] 0.015 | [9] -0.014 | [12] -0.038 | [13] 0.001 | [14] -0.028 | [15] -0.008 | [16] -0.029 | [17] 0.014 | [18] 0.033 | [19] 0.008 | [20] -0.007
active: [2] -0.508 | [10] -0.403 | [11] -0.842

EEF1AKNMT (UniProt Q8N6R0)
Sequence of UniProt Q8N6R0 (Q8N6R0 whole entry, looked up): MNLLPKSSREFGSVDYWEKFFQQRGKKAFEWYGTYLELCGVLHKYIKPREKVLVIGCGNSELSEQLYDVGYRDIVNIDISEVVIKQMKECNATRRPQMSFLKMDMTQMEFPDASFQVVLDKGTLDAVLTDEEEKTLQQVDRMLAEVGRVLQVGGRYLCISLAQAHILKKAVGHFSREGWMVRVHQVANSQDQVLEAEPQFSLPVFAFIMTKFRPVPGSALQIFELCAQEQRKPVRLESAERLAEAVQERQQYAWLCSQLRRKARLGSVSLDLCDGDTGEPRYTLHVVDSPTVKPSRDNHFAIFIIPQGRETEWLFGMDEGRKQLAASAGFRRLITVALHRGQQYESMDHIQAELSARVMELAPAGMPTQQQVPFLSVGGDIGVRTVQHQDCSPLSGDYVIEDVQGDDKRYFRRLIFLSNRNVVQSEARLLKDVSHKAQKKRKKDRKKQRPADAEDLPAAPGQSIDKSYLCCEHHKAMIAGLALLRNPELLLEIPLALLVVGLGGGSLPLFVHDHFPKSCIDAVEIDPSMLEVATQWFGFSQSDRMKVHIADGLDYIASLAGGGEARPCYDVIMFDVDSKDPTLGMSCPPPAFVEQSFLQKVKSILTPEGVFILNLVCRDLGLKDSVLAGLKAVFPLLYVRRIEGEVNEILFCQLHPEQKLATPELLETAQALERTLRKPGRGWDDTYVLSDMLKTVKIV
inactive: [1] -0.011 | [2] -0.059 | [3] 0.006 | [4] 0.111 | [5] -0.047 | [6] -0.09 | [7] 0.071 | [8] 0.153 | [9] 0.077 | [10] -0.072 | [11] 0.067 | [12] -0.008 | [13] -0.02 | [14] -0.062 | [15] -0.118 | [16] 0.084 | [17] -0.031 | [18] 0.003 | [19] -0.154 | [20] 0.089

FAM118A (UniProt Q9NWS6)
inactive: [1] -0.028 | [2] -0.112 | [3] 0.044 | [4] 0.036 | [5] -0.006 | [6] -0.44 | [7] -0.088 | [8] 0.097 | [9] -0.02 | [10] 0.034 | [11] -0.076 | [12] 0 | [13] -0.092 | [14] -0.216 | [15] -0.314 | [16] -0.039 | [17] -0.019 | [18] 0.135 | [19] -0.128 | [20] 0.043

ESS2 (UniProt Q96DF8)
Sequence of UniProt Q96DF8 (Q96DF8 whole entry, looked up): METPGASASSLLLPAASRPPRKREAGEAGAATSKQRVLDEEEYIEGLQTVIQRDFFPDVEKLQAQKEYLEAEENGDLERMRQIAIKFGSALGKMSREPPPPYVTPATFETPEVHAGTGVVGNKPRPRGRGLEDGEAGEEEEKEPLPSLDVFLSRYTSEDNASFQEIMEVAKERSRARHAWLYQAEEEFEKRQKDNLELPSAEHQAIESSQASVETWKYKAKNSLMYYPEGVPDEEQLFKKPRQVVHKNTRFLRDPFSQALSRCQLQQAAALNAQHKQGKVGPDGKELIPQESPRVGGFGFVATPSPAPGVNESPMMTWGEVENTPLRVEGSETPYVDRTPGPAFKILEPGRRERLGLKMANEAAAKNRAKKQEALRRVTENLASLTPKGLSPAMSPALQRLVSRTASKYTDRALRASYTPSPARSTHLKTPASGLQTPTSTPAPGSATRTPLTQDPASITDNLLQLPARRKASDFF
inactive: [1] -0.081 | [2] -0.079 | [3] 0.016 | [4] 0.031 | [5] -0.069 | [6] 0.004 | [7] -0.029 | [8] -0.044 | [9] 0.02 | [10] -0.053 | [11] -0.186 | [12] -0.07 | [13] 0.013 | [14] -0.048 | [15] 0.011 | [16] 0.019 | [17] -0.061 | [18] -0.081 | [19] 0.038 | [20] 0.008

CTSA (UniProt P10619)
Sequence of UniProt P10619 (P10619 whole entry, looked up): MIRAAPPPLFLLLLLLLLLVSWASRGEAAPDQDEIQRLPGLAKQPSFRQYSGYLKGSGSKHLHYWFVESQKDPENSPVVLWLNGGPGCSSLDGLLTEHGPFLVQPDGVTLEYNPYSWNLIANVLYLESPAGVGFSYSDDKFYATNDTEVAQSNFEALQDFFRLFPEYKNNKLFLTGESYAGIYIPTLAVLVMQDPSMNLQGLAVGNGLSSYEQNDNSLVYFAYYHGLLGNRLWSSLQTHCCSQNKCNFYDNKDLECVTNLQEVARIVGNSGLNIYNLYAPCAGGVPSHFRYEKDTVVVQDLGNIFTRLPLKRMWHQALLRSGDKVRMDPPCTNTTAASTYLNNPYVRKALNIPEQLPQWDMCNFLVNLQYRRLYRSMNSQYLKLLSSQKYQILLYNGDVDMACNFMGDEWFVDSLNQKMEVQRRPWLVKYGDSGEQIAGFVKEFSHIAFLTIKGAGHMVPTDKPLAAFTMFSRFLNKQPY
active: [2] -0.563 | [10] -0.237 | [11] -0.595
inactive: [1] 0.032 | [3] 0.002 | [4] -0.036 | [5] -0.039 | [6] 0.043 | [7] 0.011 | [8] 0.003 | [9] 0.009 | [12] -0.04 | [13] 0.052 | [14] 0.015 | [15] 0.112 | [16] -0.001 | [17] 0.019 | [18] 0.005 | [19] 0.16 | [20] 0.007

DNAJB12 (UniProt Q9NXW2)
inactive: [1] 0.02 | [2] -0.029 | [3] 0.038 | [4] 0.035 | [5] -0.009 | [6] -0.073 | [7] -0.001 | [8] 0.097 | [9] -0.034 | [11] -0.057 | [12] 0.007 | [13] -0.158 | [14] 0.041 | [15] -0.068 | [16] 0.015 | [17] -0.04 | [18] -0.039 | [19] 0.016 | [20] 0.01
active: [10] -0.227

FAM3A (UniProt P98173)
Sequence of UniProt P98173 (P98173 whole entry, looked up): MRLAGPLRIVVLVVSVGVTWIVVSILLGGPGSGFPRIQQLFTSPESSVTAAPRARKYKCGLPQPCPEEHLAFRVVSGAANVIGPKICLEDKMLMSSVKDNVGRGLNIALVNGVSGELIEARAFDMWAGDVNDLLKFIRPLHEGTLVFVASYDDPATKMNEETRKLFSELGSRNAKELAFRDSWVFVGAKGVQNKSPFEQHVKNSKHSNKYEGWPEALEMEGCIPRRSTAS
inactive: [1] 0.01 | [2] -0.071 | [3] 0.07 | [4] 0.01 | [5] 0.006 | [6] 0.014 | [7] -0.025 | [8] -0.075 | [9] 0.009 | [10] -0.065 | [11] -0.027 | [12] 0.023 | [13] 0.007 | [14] -0.044 | [15] 0.036 | [16] -0.001 | [17] 0.031 | [18] -0.03 | [19] 0.042 | [20] 0

DHCR24 (UniProt Q15392)
Sequence of UniProt Q15392 (Q15392 whole entry, looked up): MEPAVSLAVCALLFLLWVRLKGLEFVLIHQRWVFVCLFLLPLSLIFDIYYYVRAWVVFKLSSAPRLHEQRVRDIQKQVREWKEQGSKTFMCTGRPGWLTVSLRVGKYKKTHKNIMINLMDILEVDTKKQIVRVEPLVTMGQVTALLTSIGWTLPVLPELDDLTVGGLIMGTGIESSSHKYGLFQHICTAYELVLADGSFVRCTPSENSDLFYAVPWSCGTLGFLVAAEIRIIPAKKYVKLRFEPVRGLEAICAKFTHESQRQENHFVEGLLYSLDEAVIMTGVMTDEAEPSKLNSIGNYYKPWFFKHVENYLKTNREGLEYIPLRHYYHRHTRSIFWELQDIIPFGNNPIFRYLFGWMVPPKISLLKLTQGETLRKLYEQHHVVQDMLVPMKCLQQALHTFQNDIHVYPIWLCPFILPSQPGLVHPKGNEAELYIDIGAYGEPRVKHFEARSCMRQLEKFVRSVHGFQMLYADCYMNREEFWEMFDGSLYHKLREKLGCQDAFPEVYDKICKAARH
active: [9] 0.982 | [11] 1.39
inactive: [1] 0.229 | [2] 0.428 | [3] 0.076 | [4] 0.056 | [5] 0.027 | [6] -0.025 | [7] 0.276 | [8] -0.063 | [10] -0.053 | [12] -0.001 | [13] -0.03 | [14] 0.025 | [15] 0.127 | [16] 0.577 | [17] 0.292 | [18] 0.043 | [19] -0.006 | [20] 0.47

DYNC1I2 isoform 5 (UniProt Q13409)
Sequence of UniProt Q13409 (Q13409 whole entry, looked up): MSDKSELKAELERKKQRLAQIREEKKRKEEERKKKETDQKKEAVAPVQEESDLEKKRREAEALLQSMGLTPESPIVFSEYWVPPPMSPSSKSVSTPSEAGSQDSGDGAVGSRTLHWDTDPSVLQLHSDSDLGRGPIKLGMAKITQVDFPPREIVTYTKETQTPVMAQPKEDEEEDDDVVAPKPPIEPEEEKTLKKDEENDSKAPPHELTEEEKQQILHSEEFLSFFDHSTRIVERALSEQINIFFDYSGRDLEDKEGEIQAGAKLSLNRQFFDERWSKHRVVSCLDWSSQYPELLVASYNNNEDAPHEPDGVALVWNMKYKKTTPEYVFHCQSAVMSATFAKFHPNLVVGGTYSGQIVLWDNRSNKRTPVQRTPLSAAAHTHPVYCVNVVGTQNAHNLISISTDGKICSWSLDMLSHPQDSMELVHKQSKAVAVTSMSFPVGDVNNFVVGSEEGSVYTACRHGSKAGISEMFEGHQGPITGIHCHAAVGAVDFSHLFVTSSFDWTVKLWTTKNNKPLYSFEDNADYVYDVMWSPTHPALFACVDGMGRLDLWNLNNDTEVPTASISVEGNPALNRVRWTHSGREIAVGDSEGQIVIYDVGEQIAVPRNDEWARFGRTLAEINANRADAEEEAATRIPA
inactive: [1] 0.026 | [2] 0.055 | [3] -0.035 | [4] -0.007 | [5] 0.019 | [6] 0.027 | [7] -0.022 | [8] -0.007 | [9] -0.011 | [10] 0.028 | [11] -0.071 | [12] -0.018 | [13] 0.015 | [14] 0.002 | [15] -0.012 | [16] 0.011 | [17] 0.003 | [18] -0.008 | [19] -0.038 | [20] 0.046

DPP8 (UniProt Q6V1X1)
inactive: [1] 0.04 | [2] -0.003 | [3] 0.011 | [4] -0.048 | [5] 0.025 | [6] -0.038 | [7] -0.027 | [8] 0.006 | [9] 0.008 | [10] 0.019 | [11] -0.054 | [12] -0.035 | [13] 0.027 | [14] -0.019 | [15] 0.014 | [16] -0.001 | [17] 0.048 | [18] 0.054 | [19] 0.065 | [20] 0.036

EXOC1 (UniProt Q9NV70)
Sequence of UniProt Q9NV70 (Q9NV70 whole entry, looked up): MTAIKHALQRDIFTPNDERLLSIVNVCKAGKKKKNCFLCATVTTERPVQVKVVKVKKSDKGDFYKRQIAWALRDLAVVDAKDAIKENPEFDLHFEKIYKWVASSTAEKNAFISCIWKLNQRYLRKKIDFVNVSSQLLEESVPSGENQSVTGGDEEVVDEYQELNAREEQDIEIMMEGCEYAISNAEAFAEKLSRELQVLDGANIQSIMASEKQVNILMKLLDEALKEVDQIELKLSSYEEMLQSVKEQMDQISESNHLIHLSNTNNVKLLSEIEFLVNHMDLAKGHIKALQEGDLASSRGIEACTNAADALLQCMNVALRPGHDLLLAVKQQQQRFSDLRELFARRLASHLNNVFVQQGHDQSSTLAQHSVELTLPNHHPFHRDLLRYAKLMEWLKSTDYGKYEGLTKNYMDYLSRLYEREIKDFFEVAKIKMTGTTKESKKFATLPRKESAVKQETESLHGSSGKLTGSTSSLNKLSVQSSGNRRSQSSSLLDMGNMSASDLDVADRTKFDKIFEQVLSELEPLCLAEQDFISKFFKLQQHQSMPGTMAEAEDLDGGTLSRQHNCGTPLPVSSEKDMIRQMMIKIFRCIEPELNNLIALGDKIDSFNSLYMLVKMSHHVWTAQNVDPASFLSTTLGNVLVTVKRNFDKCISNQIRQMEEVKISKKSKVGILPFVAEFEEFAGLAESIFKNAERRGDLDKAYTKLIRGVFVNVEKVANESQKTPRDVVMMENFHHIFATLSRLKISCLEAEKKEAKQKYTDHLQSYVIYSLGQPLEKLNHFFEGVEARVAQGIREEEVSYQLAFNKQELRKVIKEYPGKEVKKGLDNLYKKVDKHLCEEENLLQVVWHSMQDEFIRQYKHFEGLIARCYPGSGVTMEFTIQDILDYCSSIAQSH
active: [10] -0.472
inactive: [1] -0.036 | [2] -0.336 | [3] -0.007 | [4] 0.174 | [5] -0.013 | [6] -0.179 | [7] -0.016 | [8] 0.067 | [9] 0.138 | [11] 0.061 | [12] 0.025 | [13] -0.034 | [14] -0.069 | [15] -0.126 | [16] -0.051 | [17] -0.008 | [18] 0.026 | [19] -0.098 | [20] 0.032

EGLN1 (UniProt Q9GZT9)
Sequence of UniProt Q9GZT9 (Q9GZT9 whole entry, looked up): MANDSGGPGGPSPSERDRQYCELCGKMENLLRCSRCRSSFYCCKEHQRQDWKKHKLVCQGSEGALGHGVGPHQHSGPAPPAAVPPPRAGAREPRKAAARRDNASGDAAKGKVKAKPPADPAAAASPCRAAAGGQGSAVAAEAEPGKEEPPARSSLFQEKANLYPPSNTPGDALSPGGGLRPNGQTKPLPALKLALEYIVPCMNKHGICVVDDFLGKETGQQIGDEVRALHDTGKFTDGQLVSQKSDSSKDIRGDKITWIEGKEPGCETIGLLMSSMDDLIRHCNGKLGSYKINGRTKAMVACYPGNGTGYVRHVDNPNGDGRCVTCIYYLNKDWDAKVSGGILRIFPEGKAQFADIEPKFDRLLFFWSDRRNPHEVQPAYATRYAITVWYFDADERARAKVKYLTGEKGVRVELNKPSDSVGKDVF
inactive: [1] 0.01 | [2] -0.029 | [3] -0.064 | [4] -0.035 | [5] 0.029 | [6] -0.036 | [7] 0.044 | [8] 0 | [9] -0.014 | [10] -0.04 | [11] -0.031 | [12] -0.018 | [13] 0.066 | [14] -0.026 | [15] -0.073 | [16] -0.036 | [17] -0.01 | [18] 0.017 | [19] 0.016 | [20] -0.116
